Results taken from PubChem BioAssay AID2284347 (EPA ToxCast).
Records with an inconclusive call do not appear. Active and inactive are the calls of the source. Rule for the calls: active = hit-call score of the fitted dose curve at least 0.9, where 1 is the maximum; inconclusive = response in the unintended direction; inactive = score below 0.9.

Test system: rainbow trout Peroxisome Proliferator-activated Receptor alpha (PPARa), gene 110490141
Assay: ATG_rtPPARa_EcoTox2: Attagene TRANS-FACTORIAL EcoTox-2 HepG2 Assay for rainbow trout Peroxisome Proliferator-activated Receptor alpha (PPARa)
Method: ATG_EcoTox2 is a cell-based, multiplexed assay created by modifying the existing Attagene TRANS-FACTORIAL system to include a panel of nuclear receptors from some or all the following species: human (Homo sapiens), african clawed frog (Xenopus laevis), rainbow trout (Oncorhynchus mykiss), japanese medaka (Oryzias latipes), and zebrafish (Danio rerio). The ECOTOX2-FACTORIAL format uses HepG2, a human liver cell line, with measurements taken at 24 hours after chemical dosing in a 24-well plate. ATG_rtPPARa_EcoTox2 is one of 29 assay components calculated in the ATG_EcoTox2 assay. It is designed to make measurements of mRNA induction, a form of inducible reporter, as detected with fluorescence intensity signals by Reverse transcription polymerase chain reaction (RT-PCR) and Capillary electrophoresis technology.The assay endpoint ATG_frPPARa_EcoTox2 was analyzed in the positive analysis fitting direction relative to DMSO as the negative control and baseline of activity. Using a type of inducible reporter, measures of mRNA for gain-of-signal activity can be used to understand the reporter gene at the transcription factor-level as they relate to the gene PPARa. Furthermore, this assay endpoint can be referred to as a primary readout, because this assay has produced multiple assay endpoints where this one serves a reporter gene function. […]

Compound	AC50
O=S(=O)(O)C(F)(F)C(F)(F)C(F)(F)C(F)(F)C(F)(F)C(F)(F)F	30.6 µM (active)
O=C(O)C(F)(F)C(F)(F)C(F)(F)C(F)(F)C(F)(F)C(F)(F)C(F)(F)F	54.2 µM (active)
